EBI2 block – blocks human EBI2 receptor beta-arrestin signaling | EBI2 beta-arrestin recruitment, luminescence, 7a,25-OHC stimulated | inhibition, % at 5 µM | actives 0.81% (n = 360,000); in the data active = inhibition above about 38%;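 also: enzyme fragment complementation signal reports receptor beta-arrestin coupling in cells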
Target sequence (P32249 whole entry, looked up, the tested form may be a part): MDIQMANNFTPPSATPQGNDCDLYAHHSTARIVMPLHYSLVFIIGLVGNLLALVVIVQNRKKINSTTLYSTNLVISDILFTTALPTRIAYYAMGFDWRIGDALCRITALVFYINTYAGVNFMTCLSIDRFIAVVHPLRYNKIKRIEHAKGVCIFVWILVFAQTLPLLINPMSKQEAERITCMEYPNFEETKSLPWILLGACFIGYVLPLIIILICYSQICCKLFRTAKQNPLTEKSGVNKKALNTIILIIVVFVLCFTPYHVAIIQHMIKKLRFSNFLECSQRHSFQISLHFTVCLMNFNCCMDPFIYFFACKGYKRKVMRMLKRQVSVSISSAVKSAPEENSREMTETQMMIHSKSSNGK
SKKanGAS inh – inhibitors of SKKanGAS S. pyogenes growth in kanamycin (SK-promoter or general growth effect) | inhibition, % at 7.5 µM | actives 1.3% (n = 300,000) | BacTiter-Glo, 6 h;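 active = mean replicate score, as percent of positive control median, at least 50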;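 also: strain carries kanamycin resistance gene driven by streptokinase promoter and grows in 40 µg/ml kanamycin; loss of luminescence reflects streptokinase promoter inhibition or plain growth inhibition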
tim10-1 inh – tim10-1 yeast growth inhibition. S. cerevisiae tim10-1 ts strain growth, BacTiter-Glo, 24 h. actives 2.2% (n = 330,000). inhibition, % at 20 µM;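 active = inhibition of at least 40%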;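 also: mutant grown at 25 °C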
TIM10 inh – TIM10 yeast growth inhibition; S. cerevisiae TIM10 strain growth, BacTiter-Glo luminescence, 24 h; inhibition, % at 10 µM; actives 1.4% (n = 330,000);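 active = inhibition of 40% or more at the single tested concentration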;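 also: wild-type TIM10 isogenic control strain grown at permissive 25 °C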
PfHsp90 set2 – growth inhibition of yeast expressing Plasmodium Hsp90. S. cerevisiae expressing PfHsp90, BacTiter-Glo ATP, 48 h; yeast lacking PDR1 and PDR3 efflux regulators. inhibition, % at 9.4 µM. actives 0.32% (n = 310,000);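 active = every replicate shows inhibition above about 80%, whatever the replicate mean, limit read from the data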
tim23-1 inh – growth inhibitors of tim23-1 mutant yeast | S. cerevisiae tim23-1 growth, BacTiter-Glo luminescence, 24 h | actives 1.3% (n = 330,000) | inhibition, % at 20 µM;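 active = growth inhibition of the mutant yeast at or above 50%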;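 also: temperature-sensitive mutant grown at 25 °C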
tim10-1 confirm – confirmation of tim10-1 mutant yeast growth inhibitors. shares compounds with tim10-1 inh. S. cerevisiae tim10-1 ts strain growth, BacTiter-Glo, 24 h. inhibition, % at 20 µM. actives 56% (n = 7,400). AID 463213;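 active = inhibition of yeast growth at or above a set limit in either of two repeat tests at 20 µM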;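 also: tim10-1 mutant grown at permissive 25 °C to find synthetic lethal compounds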
tim10 confirm – confirmation of TIM10 yeast growth inhibitors | shares compounds with TIM10 inh | actives 63% (n = 4,600) | inhibition, % at 10 µM | S. cerevisiae tim10 strain growth, BacTiter-Glo luminescence, 24 h;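 active = inhibition of yeast growth at or above a set limit in either of two replicates at 10 µM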; also: this counterscreen used the strain with wild-type TIM10
tim23-1 conf – confirmation of tim23-1 mutant yeast growth inhibitors | S. cerevisiae tim23-1 growth, BacTiter-Glo luminescence, 24 h | inhibition, % at 20 µM | shares compounds with tim23-1 inh | actives 83% (n = 4,400);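 active = inhibition above about 39% in either of two replicate wells at 20 µM, limit read from the data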;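 also: temperature-sensitive tim23-1 mutant grown at 25 °C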
Of the large screens only hits and unclear results are named; the others gave an inactive call (follow-up assays come after a bar, where shown). In the library only some 4.7% were active in any assay of this set; here they are far more common.

Cc1ccc2c(c1)C(=O)C(=O)N2c1ccc(C(F)(F)F)cc1	none (no result: SKKanGAS inh)
O=c1cnn(-c2ccccc2)c(-c2ccccc2)c1	tim10-1 inh 54.2, TIM10 inh 75.6, tim23-1 inh 65.2 | tim10-1 confirm 62.2 | tim10 confirm 63.6 | tim23-1 conf 70.1
Cc1ccnc(NC(=O)c2ccc([N+](=O)[O-])o2)c1	tim10-1 inh 64, TIM10 inh 55, tim23-1 inh 61 | tim10-1 confirm 59 | tim10 confirm inactive | tim23-1 conf 76
Cc1ccc(-c2cc(-c3ccccc3)c(C#N)c(Br)n2)cc1	none
NC(=O)c1ccsc1NC(=O)c1cccs1	none
O=c1[nH]cnc2c1c(-c1ccccc1)cn2-c1cccc(Cl)c1	tim10-1 inh 46, tim23-1 inh 60 | tim10-1 confirm 36 | tim23-1 conf 38
O=C(Nc1ccc(NC(=O)c2cccs2)cc1Cl)c1ccco1	none
O=C(/C=C/c1ccnc2ccccc12)c1cccs1	tim10-1 inh 70.9, TIM10 inh 78.5, PfHsp90 set2 84.9, tim23-1 inh 66.7 | tim10-1 confirm 71.8 | tim10 confirm 83.0 | tim23-1 conf inactive
CCOc1ccc2nc(NC(=O)CN3C(=O)C4CCCCC4C3=O)sc2c1 (configuration not stated)	none
N/C(=N\OC(=O)Nc1ccccc1)c1ncc([N+](=O)[O-])s1	tim10-1 inh 51.2, TIM10 inh 56.7, tim23-1 inh 77.1 | tim10-1 confirm 47.7 | tim10 confirm 60.2 | tim23-1 conf inactive
CCCOc1ccc2c(c1)C(=NN=C(N)N)c1cc(OCCC)ccc1-2	tim10-1 inh 76.3, tim23-1 inh 62.2 | tim10-1 confirm 38.5 | tim23-1 conf inactive
O=C(ONC1=NCCCCC1)c1cccc([N+](=O)[O-])c1	tim10-1 inh 61, TIM10 inh 82, tim23-1 inh 78 | tim10-1 confirm 38 | tim10 confirm 90 | tim23-1 conf 69
CCc1nc2ccccc2c2nc3ccccc3n12	tim10-1 inh 59, TIM10 inh 44, tim23-1 inh 51 | tim10-1 confirm 46 | tim10 confirm inactive | tim23-1 conf 48
Cc1ccc(C)c(N2CCN(C(=O)CNS(=O)(=O)c3cccs3)CC2)c1	none
Cc1nc(N2CCN(Cc3ccc(Cl)cc3)CC2)c2oc3ccccc3c2n1	tim10-1 inh 53, TIM10 inh 42, tim23-1 inh 54 | tim10-1 confirm 36 | tim10 confirm 49 | tim23-1 conf 43
COc1cccc(/C=C2/Sc3ccc(C(=O)NCCN4CCCC4)cc3NC2=O)c1	none
N#C/C(=C/c1ccncc1)c1nc2ccccc2s1	tim10-1 inh 59.5, TIM10 inh 69.7, tim23-1 inh 80.0 | tim10-1 confirm 40.1 | tim10 confirm 67.2 | tim23-1 conf 78.6
Cc1sc(NC(=O)c2ccco2)c(C(Nc2ccccn2)c2ccccc2)c1C (configuration not stated)	none | tim10-1 confirm inactive
Cc1ccc(CNC(=O)c2ccc([N+](=O)[O-])o2)cc1	SKKanGAS inh 56, tim10-1 inh 62, TIM10 inh 67, tim23-1 inh 64 | tim10-1 confirm 57 | tim10 confirm 40 | tim23-1 conf 54
CC(NC(=O)COC(=O)C1CCN(c2ccc(C(F)(F)F)cn2)CC1)c1ccc(Br)cc1 (configuration not stated)	none
COC(=O)c1cc(C)[nH]c2c(C)cc3nc4ccccc4c3c12	tim10-1 inh 50, tim23-1 inh 59 | tim10-1 confirm 42 | tim23-1 conf inactive
Oc1c(C2=NCCNC(C(F)(F)F)=C2)ccc2ccccc12	tim10-1 inh 48, TIM10 inh 44, tim23-1 inh 59 | tim10-1 confirm inactive | tim10 confirm 43 | tim23-1 conf 71
O=C(NC(Nc1nc2ccc([N+](=O)[O-])cc2s1)(C(F)(F)F)C(F)(F)F)c1ccccc1Cl	tim10-1 inh 78, TIM10 inh 66, tim23-1 inh 71 | tim10-1 confirm 76 | tim10 confirm 68 | tim23-1 conf 86
COc1cccc(NC=C2C(=O)OC3(CCCCC3)OC2=O)c1	tim10-1 inh 66.1, TIM10 inh 57.9, tim23-1 inh 73.9 | tim10-1 confirm 69.8 | tim10 confirm 72.2 | tim23-1 conf 74.2
Cc1ccc(-n2ncc3c2CC(C)(C)CC3NC(=O)CCCN2CCCCC2=O)cc1 (configuration not stated)	none
CCOC(=O)c1c(-c2ccc(C)s2)csc1NC(=O)c1cccs1	none
O=c1cc(-c2ccc(C3CCCCC3)cc2)[nH][nH]1	tim10-1 inh 58.9, PfHsp90 set2 94.0, tim23-1 inh 74.0 | tim10-1 confirm 32.5 | tim23-1 conf inactive
N#C/C(=C\c1ccco1)Sc1nc2ccccc2s1	tim10-1 inh 50.4, TIM10 inh 56.2, tim23-1 inh 58.1 | tim10-1 confirm 58.2 | tim10 confirm 44.4 | tim23-1 conf 50.8
Cc1cccn2cc(-c3ccc(S(=O)(=O)N4CCOCC4)cc3)nc12	none
O=c1c2c(nc3c(-c4cccc5ccccc45)c[nH]n13)CCC2	none
CCCOc1ccc(C(=O)N/N=C/c2c[nH]c3ccc(Br)cc23)cc1	tim10-1 inh 43, tim23-1 inh 55 | tim10-1 confirm 37 | tim23-1 conf 54
COc1ccc(C(=O)CSc2nc(=O)n3ccc(C)cc3n2)cc1	none (no result: SKKanGAS inh, tim10-1 inh, TIM10 inh, PfHsp90 set2, tim23-1 inh)
CO/N=C/c1ccc(Sc2ccccc2)c([N+](=O)[O-])c1	none
O=C(CSc1nnc(NC(=O)c2ccco2)s1)Nc1ccccc1Br	none
O=c1oc2cc(Oc3c([N+](=O)[O-])cc(C(F)(F)F)cc3[N+](=O)[O-])ccc2c2c1CCCC2	tim10-1 inh 71.9, TIM10 inh 68.5, tim23-1 inh 75.9 (no result: PfHsp90 set2) | tim10-1 confirm 64.6 | tim10 confirm 73.5 | tim23-1 conf 78.7
O=C(CCNC(=O)c1ccccc1Cl)Nc1ccncc1	none
Cc1ccc(-c2nnc(N3CCN(C(=O)c4cccs4)CC3)c3ccccc23)cc1	tim10-1 inh 55, tim23-1 inh 69 | tim10-1 confirm 50 | tim23-1 conf 59
O=C(CCc1ccc(Oc2cc([N+](=O)[O-])cc([N+](=O)[O-])c2)cc1)N1CCCCCC1	tim10-1 inh 43, TIM10 inh 45, tim23-1 inh 51 | tim10-1 confirm 39 | tim10 confirm 42 | tim23-1 conf 50
CCOC(=O)N1CCN(c2nnc(-c3ccc(C)cc3)c3ccccc23)CC1	tim10-1 inh 52, tim23-1 inh 61 | tim10-1 confirm 34 | tim23-1 conf 48
COc1cc2c(cc1OC)CN(C(=O)CNC(=O)c1ccc(OC(F)F)cc1)CC2	none
Cc1ccc(Nc2nc(Nc3ccc(C)cc3)nc(SC3=NCCS3)n2)cc1	none
COc1cc(Br)cc(CNc2ccc(F)c([N+](=O)[O-])c2)c1O	tim10-1 inh 55, TIM10 inh 44, tim23-1 inh 54 | tim10-1 confirm 33 | tim10 confirm 40 | tim23-1 conf 56

Bioassay records from PubChem BioAssay.
